Among the test systems are K-562 leukemia; MALME-3M melanoma; MDA-MB-231 breast; RXF 393 renal; SF-268 CNS; SF-295 CNS; SF-539 CNS; UACC-257 melanoma; M14 melanoma; HCT-15 colon; HT29 colon; SNB-75 CNS; SNB-19 CNS; U251 CNS; PC-3 prostate; SK-MEL-5 melanoma; UACC-62 melanoma; LOX IMVI melanoma; SK-MEL-28 melanoma; SK-MEL-2 melanoma.
Common to all, as to assay: NCI-60 one-dose screen, 48 h (100 = growth as untreated, 0 = no growth, -100 = all killed)
Holding throughout (details): 10 µM unless noted

The values below come from PubChem BioAssay (NCI).

The panel holds about 83,000 compounds, 20% with a hit somewhere; the sample as a whole holds those more often.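 A percent growth of 40 corresponds to 60% growth inhibition; 0 means no net growth; -100 means all cells died. Active threshold: below 10.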 Values without a mark were called inactive. Active and inactive are the calls of the source.

Regarding `CCCSc1nc(Nc2ccc(/C(C)=N\NC(N)=S)cc2)c(C#N)c(-c2ccc(OC)cc2)n1`, the growth was 85.1% in the assay with K-562 leukemia; 49.2% with MALME-3M melanoma; 7.95% (active) in the assay with MDA-MB-231 breast; 10.8% in the assay on RXF 393 renal; 64.5% with SF-268 CNS; 42.2% in the assay with SF-295 CNS. Also, the growth in the assay on SF-539 CNS is 18.7%; with UACC-257 melanoma, 93.7%; in the assay on M14 melanoma, 79.5%; with HCT-15 colon it was 75.7%; in the assay on HT29 colon, 87.7%; with SNB-75 CNS, 56%. For the same compound, the growth in the assay on SNB-19 CNS was 39.7%; in the assay with U251 CNS, 17.1%; in the assay with PC-3 prostate, 99.8%; with SK-MEL-5 melanoma it was 58.2%; in the assay on UACC-62 melanoma, 87.7%; in the assay with LOX IMVI melanoma, 68%. Besides, the growth in the assay on SK-MEL-28 melanoma was 79.8%; with SK-MEL-2 melanoma, 89.7%.
Consider `Cc1nc(-c2cc3ccccc3oc2=O)ccc1C(=O)/C=C/c1ccc(N2CCOCC2)cc1`, for which the growth in the assay on K-562 leukemia was 38%; in the assay with MALME-3M melanoma it was 57.5%; in the assay with MDA-MB-231 breast it was 54.3%; in the assay with RXF 393 renal, 89.6%; with SF-268 CNS, 75.3%; with SF-295 CNS, 66%. Further, the growth is 45.2% in the assay on SF-539 CNS; 89% in the assay on UACC-257 melanoma; 45.6% in the assay with M14 melanoma; 54.5% in the assay with HCT-15 colon; 80.4% in the assay on HT29 colon; 58.9% in the assay with SNB-75 CNS. Besides, the growth was 79.9% with SNB-19 CNS; 89.8% in the assay with U251 CNS; 86.6% in the assay with PC-3 prostate; 71.5% with SK-MEL-5 melanoma; 52.1% in the assay with UACC-62 melanoma; 31.3% in the assay on LOX IMVI melanoma. Also, the growth is 72.8% with SK-MEL-28 melanoma and 91.4% with SK-MEL-2 melanoma.
In the case of `O=C(c1ccc(Cl)cc1)C1[C@H](c2ccc(Cl)cc2)[C@@H](c2ccccc2)NC12C(=O)Nc1ccc(Br)cc12` (stereo not given in full), the growth is 17% with K-562 leukemia; 62.7% in the assay with MALME-3M melanoma; 37.2% in the assay on MDA-MB-231 breast; 6.62% (active) in the assay on RXF 393 renal; 34.3% in the assay with SF-268 CNS; 35.4% with SF-295 CNS. Moreover, the growth is 59.5% with SF-539 CNS; 57.7% in the assay on UACC-257 melanoma; 27.2% with M14 melanoma; 24.6% in the assay on HCT-15 colon; 0.232% (active) in the assay on HT29 colon; 43.9% in the assay on SNB-75 CNS. Also, the growth is 60.5% in the assay with SNB-19 CNS; 28.3% in the assay on U251 CNS; 12.8% with PC-3 prostate; 54.8% in the assay on SK-MEL-5 melanoma; 37.4% with UACC-62 melanoma; 15.3% with LOX IMVI melanoma. The growth in the assay on SK-MEL-28 melanoma is 67.3%; with SK-MEL-2 melanoma, 38.7%.
With `CN(C)CCCOc1c2ccc(Cl)cc2nc2c1oc1ccccc12`, the growth in the assay with K-562 leukemia was 0.751% (active); in the assay with MALME-3M melanoma, -81.2% (active); with MDA-MB-231 breast, -7.6% (active); in the assay with RXF 393 renal, -66% (active); in the assay on SF-268 CNS, -9.41% (active); in the assay on SF-295 CNS it was -19.2% (active). The growth with SF-539 CNS is -58.9% (active); with UACC-257 melanoma, -18.5% (active); in the assay on M14 melanoma, -84.2% (active); with HCT-15 colon it was -21.6% (active); in the assay with HT29 colon, -45.5% (active); in the assay with SNB-75 CNS, -18.6% (active). In addition, the growth in the assay with SNB-19 CNS is 5.62% (active); in the assay with U251 CNS, 4.05% (active); in the assay with PC-3 prostate, 5.27% (active); in the assay on SK-MEL-5 melanoma it was -97.9% (active); in the assay on UACC-62 melanoma, -73.8% (active); in the assay with LOX IMVI melanoma, -84.8% (active). Besides, the growth with SK-MEL-28 melanoma is -76.4% (active); in the assay on SK-MEL-2 melanoma it was -87.6% (active).
Take `COc1cc(-c2nc3ccc(-c4nnc(SCC(=O)Nc5ccc(C(C)=O)cc5)o4)cc3[nH]2)cc(OC)c1OC`: the growth in the assay on K-562 leukemia is 108%; in the assay on MALME-3M melanoma it was 97.7%; with MDA-MB-231 breast it was 96%; in the assay with RXF 393 renal, 116%; in the assay on SF-268 CNS it was 111%; in the assay on SF-295 CNS it was 101%. Besides, the growth in the assay with SF-539 CNS was 97.6%; with UACC-257 melanoma, 105%; in the assay with M14 melanoma it was 105%; with HCT-15 colon it was 103%; in the assay with HT29 colon, 108%; in the assay on SNB-75 CNS, 96.6%. Also, the growth in the assay with SNB-19 CNS was 100%; in the assay on U251 CNS, 103%; in the assay on PC-3 prostate it was 93.3%; with SK-MEL-5 melanoma, 102%; with UACC-62 melanoma, 93.2%; with LOX IMVI melanoma, 108%. Also, the growth in the assay with SK-MEL-28 melanoma is 103%; with SK-MEL-2 melanoma it was 115%.
Take `CC(C)(C)Nc1nc2c(OCCc3ccccc3)cccn2c1-c1ccc(Cl)cc1`: the growth is 5.28% (active) in the assay with K-562 leukemia; 1.51% (active) in the assay with MALME-3M melanoma; 17.4% in the assay on MDA-MB-231 breast; -15.3% (active) in the assay on RXF 393 renal; 45.5% in the assay with SF-268 CNS; 3.7% (active) in the assay with SF-295 CNS. The growth with SF-539 CNS is 21.7%; in the assay on UACC-257 melanoma, 16.7%; in the assay on M14 melanoma, 26.8%; with HCT-15 colon, 3.86% (active); with HT29 colon, 24.2%; with SNB-75 CNS, 51.7%. The growth with SNB-19 CNS is 19.7%; in the assay with U251 CNS, 11.9%; in the assay with PC-3 prostate, 3.08% (active); in the assay on SK-MEL-5 melanoma it was -71.6% (active); with UACC-62 melanoma, 11.1%; in the assay with LOX IMVI melanoma, 2.87% (active). For the same compound, the growth was 29.7% in the assay on SK-MEL-28 melanoma and -33.9% (active) with SK-MEL-2 melanoma.
`Oc1c(Cl)cc(Cl)c2ccc(CN3CCCCC3)nc12`: the growth in the assay on K-562 leukemia is 21.9%; with MALME-3M melanoma, 31.4%; in the assay on MDA-MB-231 breast it was 40.4%; with RXF 393 renal, 78.2%; with SF-268 CNS, 41.9%; in the assay on SF-295 CNS, 26.5%. The growth is 29.1% in the assay with SF-539 CNS; 43.1% in the assay on UACC-257 melanoma; 8.72% (active) with M14 melanoma; 26.7% in the assay on HCT-15 colon; 48.3% in the assay on HT29 colon; 83.3% in the assay on SNB-75 CNS. Further, the growth is 44.1% in the assay on SNB-19 CNS; 30.6% with U251 CNS; 56.8% with PC-3 prostate; 33.1% in the assay with SK-MEL-5 melanoma; 4.28% (active) with UACC-62 melanoma; 31.7% in the assay on LOX IMVI melanoma. In addition, the growth is 28.7% with SK-MEL-28 melanoma and 84.1% with SK-MEL-2 melanoma.
